Experiment in all cases: NCI-60 one-dose screen, 48 h (100 = growth as untreated, 0 = no growth, -100 = all killed)
Common to all, as to details: 10 µM unless noted

The subject of assay [1] is HCT-15 colon.
Assay [2] relates to HT29 colon.
The subject of assay [3] is SNB-75 CNS.
Assay [4] has as its system SNB-19 CNS.
For assay [5], the system named is U251 CNS.
Assay [6] deals with PC-3 prostate.
For assay [7], the system named is SK-MEL-5 melanoma.
Assay [8] concerns UACC-62 melanoma.
Assay [9] concerns LOX IMVI melanoma.
The subject of assay [10] is SK-MEL-28 melanoma.
Assay [11] deals with SK-MEL-2 melanoma.
The test system of assay [12] is EKVX NSCLC.
In assay [13] the test system is SN12C renal.
Assay [14] has as its system UO-31 renal.
For assay [15], the system named is TK-10 renal.
The test system of assay [16] is ACHN renal.
Assay [17] has as its system CAKI-1 renal.
For assay [18], the system named is A498 renal.
Assay [19] relates to CCRF-CEM leukemia.
Assay [20] has as its system MOLT-4 leukemia.

Compounds without any hit were thinned out: in the full panel of roughly 83,000, 20% have a hit.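 Growth was measured after 48 h exposure to one concentration of compound in 96-well plates. Values under 10 count as active.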 Unmarked numbers belong to inactive results. Activity calls are given as the source filed them.

On to `COc1cc(C(=O)c2cc(C(C)=O)c3ccc(C)cn23)cc(OC)c1OC`, for which the growth in assay [1] was 18.9%; in assay [2], 15.6%; in assay [3], 6.02% (active); in assay [4], 40%; in assay [5], 34%; in assay [6], 55.6%. In addition, the growth is 36.7% in assay [7]; 17.2% in [8]; 34.5% in assay [9]; 58.1% in assay [10]; 37.5% in [11]; 46.5% in [12]. The growth in assay [13] is 42.4%; in [14] it was 44%; in assay [15] it was 76.3%; in assay [16], 51.3%; in [17], 34.3%; in assay [18] it was 38.3%. Besides, the values for the growth in assay [19] and in assay [20] were 47.1% and 28.5%, respectively.
Consider `O=C(O)CC1CCN(c2ccc3nnc(Cl)n3n2)CC1`, for which the growth is 98.8% in assay [1]; 101% in assay [2]; 84.7% in assay [3]; 100% in assay [4]; 110% in [5]; 104% in assay [6]. The growth in assay [7] was 101%; in [8] it was 95.5%; in assay [9], 95.6%; in assay [10] it was 102%; in assay [11], 106%; in assay [12], 99.1%. Besides, the growth in [13] is 98.4%; in assay [14], 81.5%; in assay [15], 102%; in [16], 98.6%; in [17], 95.8%; in assay [18], 90.2%. Also, the growth in assay [19] was 111%; in assay [20], 109%.
In the case of `Clc1ccc2[nH]cc(-c3nn4cc(-c5cccnc5)nc4s3)c2c1`, the growth in assay [1] was 95.1%; in assay [2], 98.7%; in assay [3], 90.5%; in [4], 100%; in assay [5] it was 93.8%; in [6] it was 88.6%. Further, the growth in [7] was 96.2%; in assay [8] it was 90.1%; in [9] it was 123%; in assay [10], 101%; in assay [11], 101%; in assay [12], 84.1%. The growth is 96.6% in [13]; 71.6% in [14]; 184% in assay [15]; 87.8% in assay [16]; 69.7% in assay [17]; 109% in assay [18]. The growth in [19] is 84.3%; in assay [20], 94.5%.
Turning to `C#C[C@]1(O)CC[C@H]2[C@@H]3CC=C4c5sc(Nc6ncccc6C)nc5CC[C@]4(C)[C@H]3CC[C@@]21C`, the growth in [1] is -1.06% (active); in assay [2], 25.4%; in assay [3] it was -2.92% (active); in assay [4], 1.7% (active); in [5] it was 3.14% (active); in assay [6], -18.4% (active). In addition, the growth in assay [7] is 5.96% (active); in assay [8], -25.9% (active); in [9], -78% (active); in [10] it was -78.7% (active); in [11], -11.1% (active); in assay [12], -10.6% (active). In addition, the growth was 40.9% in [13]; -39.8% (active) in assay [14]; 40.9% in [15]; 18.1% in assay [16]; -36.3% (active) in assay [17]; -5.84% (active) in assay [18]. For the same compound, the growth in assay [19] is 7.66% (active); in assay [20], -30.3% (active).
In the case of `c1ccc(-c2cn3c(-c4c[nH]c5ccccc45)csc3n2)cc1`, the growth in assay [1] is 85.6%; in [2], 63%; in assay [3] it was 80.9%; in [4] it was 59.7%; in assay [5], 61%; in assay [6], 43.2%. Also, the growth was 81% in [7]; 49.6% in assay [8]; 83.7% in assay [9]; 71.9% in [10]; 77.4% in assay [11]; 72% in assay [12]. In addition, the growth is 53.6% in assay [13]; 73% in assay [14]; 148% in [15]; 91.8% in assay [16]; 77.9% in assay [17]; 79.3% in [18]. Besides, the growth is 53% in assay [19] and 66.9% in assay [20].
As for `Brc1ccc(-c2cc(-c3ccc4c(c3)OCCO4)n[nH]2)s1`, the growth in assay [1] is 19.2%; in assay [2], 11.1%; in assay [3], 7.95% (active); in assay [4], 42.6%; in assay [5], 27.8%; in assay [6], 50%. For the same compound, the growth in assay [7] is 12.1%; in assay [8] it was 49.5%; in assay [9], 41.7%; in assay [10], 57.8%; in assay [11], 55.3%; in assay [12], 48.4%. Moreover, the growth is 54.3% in [13]; 44.5% in assay [14]; 105% in assay [15]; 47.9% in [16]; 31.7% in [17]; 40.3% in assay [18]. Besides, the growth in [19] was 18.1%; in assay [20], 19.3%.
On to `Cc1ccc2c(n1)C(=O)C(Cl)=C(Nc1ccc(C(F)(F)F)cc1)C2=O`, for which the growth is -58.6% (active) in assay [1]; 96.8% in assay [2]; 115% in assay [3]; 97.5% in assay [4]; 91.5% in assay [5]; 72.4% in assay [6]. The growth in assay [7] is 95.3%; in [8] it was 96.6%; in assay [9], -57.1% (active); in assay [10], 51%; in assay [11], 103%; in [12] it was 77.2%. The growth in assay [13] is 91.8%; in [14], -85.2% (active); in [15] it was 85.4%; in [16], -98.4% (active); in [17], 44.4%; in [18], 79%. Also, the growth in assay [19] is 2.47% (active); in [20] it was 8.71% (active).
